# PubChem BioAssay (NCI)
# “And” between values parts separate entries of the source, which are not always exact repeats. Equal values may be shown once. Compounds without any hit were thinned out: in the full panel of roughly 83,000, 20% have a hit.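 Each cell line was grown in a 96-well plate and treated with one concentration of compound for 48 hours. Values below 10 were considered active.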 A number with no mark means an inactive call. The source made the active and inactive calls. Where a SMILES comes first, the peptide text is derived from it. [ ]: non-standard residue; d: D form. ξ: configuration not given here. ξD = NC(CC(=O)O)C(=O)O
# Experiments:
# Test in all cases: NCI-60 one-dose screen, 48 h (100 = growth as untreated, 0 = no growth, -100 = all killed)
# Settings in all cases: 10 µM unless noted
# [1] = test system: T-47D breast
# [2] = test system: MDA-MB-435 melanoma
# [3] = test system: SW-620 colon
# [4] = test system: MCF7 breast
# [5] = test system: HCT-116 colon
# [6] = test system: HCC-2998 colon
# [7] = test system: KM12 colon
# [8] = test system: BT-549 breast
Structure (SMILES),growth [1],growth [2],growth [3],growth [4],growth [5],growth [6],growth [7],growth [8] [%]
OC(CSc1ccccc1)CN1CCN(c2ccc(Cl)cc2)CC1 (centres undefined),95.9%,105%,105%,98%,90.2%,95.3%,110%,
CCCCCCCCCCCC1=NCCCN1CCCC,97.4%,110%,97.5%,91.1%,83.6%,75.7%,103%,
OC(c1cc2ccc(C(F)(F)F)cc2c2cc(C(F)(F)F)ccc12)C1CCCCN1 (centres undefined),-90.5% (active),-100% (active),-100% (active),-90.8% (active),-86.5% (active),-86.7% (active),-97.3% (active),
C[C@@]1(CO)[C@H](O)CC[C@@]2(C)[C@H]1CC[C@H]1C[C@@H]3C[C@@]12CC[C@@]3(O)COC(=O)CN,61.8%,55.1%,50.9%,36.9%,33.3%,,61.8%,
CCCCCCCCCCCCCCCCCC1=NCCCN1CCO,103%,115%,98.9%,86.7%,114%,93.4%,106%,
O=C(CCl)N(c1ccccc1)c1ccccc1,110%,98%,108%,102%,111%,119%,106%,
O=C(c1ccccc1)c1cc2ccccc2oc1=O,85.5%,109%,113%,108%,99.4%,118%,92.3%,
CCC(C)C(N)C(=O)NC(CC(N)=O)C(=O)NC(CC(C)C)C(=O)NC(CCCCN)C(=O)NC(C)C(=O)NC(CC(C)C)C(=O)NC(C)C(=O)NC(C)C(=O)NC(CC(C)C)C(=O)NC(C)C(=O)NC(CCCCN)C(=O)NC(CCCCN)C(=O)NC(C(=O)NC(CC(C)C)C(N)=O)C(C)CC (centres undefined),93.9%,77.7%,103%,97.4%,82.5%,,90.2%,
C[n+]1ccccc1C[n+]1ccccc1,105%,115%,118%,92.3%,107%,110%,103%,
CCSc1nc2ccccc2o1,106%,111%,106%,99.5%,111%,117%,108%,
Fc1ccc(NCCS)cc1,103%,107%,102%,90%,111%,96.7%,98.3%,
O=[N+]([O-])c1ccc2c(c1)Cc1ccccc1-2,94%,99.4%,95.8%,94.8%,91.3%,98.3%,98.3%,
O=C1c2ccccc2C(=O)c2c(O)c(Cl)cc(O)c21,28.1%,102%,72.6%,49.9%,6.19% (active),102%,83.7%,
CN(C)c1ccc(/C=C/c2sc3ccc4ccccc4c3[n+]2C)cc1,-10.9% (active),-34.8% (active),-63.9% (active),-9.73% (active),-71.8% (active),-91.5% (active),-63% (active),
O=[N+]([O-])c1ccc([I+]c2ccccc2)cc1,-20% (active),20.8%,19.5%,-29% (active),-31.4% (active),46.1%,-75.7% (active),
c1ccc(C2NCCNC2c2ccccc2)cc1 (centres undefined),104%,102%,101%,103%,104%,,110%,
Clc1ccccc1C(c1ccccc1)(c1ccccc1)n1ccnc1,13.4%,33.8%,43.6%,18.3%,22.3%,52%,27%,
COc1cc(-c2ccc(-[n+]3nc(-c4ccc([N+](=O)[O-])cc4)nn3-c3ccc([N+](=O)[O-])cc3)c(OC)c2)ccc1-[n+]1nc(-c2ccc([N+](=O)[O-])cc2)nn1-c1ccc([N+](=O)[O-])cc1,-34.2% (active),-58.4% (active),2.63% (active),-65% (active),6.85% (active),29.8%,25.4%,
Oc1ccc2ccccc2c1N=Nc1nccs1,15.5%,35.3%,24.7%,17.1%,-20.8% (active),-5.47% (active),25%,
COc1cc([C@@H]2c3cc4c(cc3[C@H](OC3OC5COC(c6ccccc6)OC5C(O)C3O)[C@H]3COC(=O)[C@H]23)OCO4)cc(OC)c1OC (some centres undefined),107%,22.7%,43.9%,10.5%,12.3%,-5.24% (active),42.9%,

Structure (SMILES),growth [1],growth [2],growth [3],growth [4],growth [5],growth [6],growth [7],growth [8] [%]
O=C1CSC(=S)N1Cc1cccnc1,18.5%,37%,17%,10.5%,42.3%,126%,7.96% (active),
O=C1C(=O)c2cc([N+](=O)[O-])ccc2-c2ccccc21,-35.6% (active),-79.3% (active),-81.1% (active),-55.3% (active),-92.5% (active),65.9%,-81.7% (active),
c1ccc(-c2cc3cc4ccccc4cn3c2)cc1,,91.4%,89.9%,88.8%,88%,121%,86.2%,
COc1cc(NC(=O)C2=C(C)NC(C)=C(C(=O)Nc3cc(OC)c(Cl)cc3OC)C2c2cccc([N+](=O)[O-])c2)c(OC)cc1Cl,,9.7% (active),46.4%,14.5%,23.9%,15.6%,,36.9
O=[N+]([O-])c1ccc(Oc2ccccc2Cl)c([N+](=O)[O-])c1,,81.5%,39.9%,89.4%,88.2%,112%,89.2%,
Oc1ccc(Cl)cc1Cc1cc(Cl)ccc1O,,36.7%,26.9%,31.9%,2.45% (active),50.7%,,37.1
Cn1c(COC(=O)NC2CCCCC2)c(COC(=O)NC2CCCCC2)c2ccc3cc(Cl)c(Cl)cc3c21,,,,-78.6% [100 µM] (active),,,,
Nc1ccc(C(=O)/C=C/c2ccccc2)cc1,,96.8%,103%,73.3%,60.3%,100%,74.2%,61.1
Nc1nc2ncc(CNc3ccc(C(=O)NC(CCC(=O)NC(CCC(=O)NC(CCC(=O)NC(CCC(=O)NC(CCC(=O)O)C(=O)O)C(=O)O)C(=O)O)C(=O)O)C(=O)O)cc3)nc2c(=O)[nH]1 (centres undefined),,111%,105%,98.7%,103%,117%,101%,106
CCCCCCCCCCCC[S+](C)CC(=O)[O-] (centres undefined),,47.2%,69.9%,58.2%,45.5%,34.4%,30.7%,
Nc1nc(-c2ccccc2)nc(N)c1N=O,,46.7%,1.65% (active),33%,51.6%,103%,58.8%,56.3
S=C(S)OCN1CCOCC1,88.1%,88.4%,74.8%,,98.8%,97.4%,,
CC(=O)Nc1ccc(C(=O)CCl)cc1,,14.4%,-16.6% (active),3.18% (active),32.3%,102%,,58.6
CN(Cc1ccccc1)c1ccc(SC#N)cc1,,94.7%,85.3%,76.3%,39.5%,89.8%,40.4%,43.9
CC1CC(C)(C)OB(OC(C)CC(C)(C)OB2OC(C)CC(C)(C)O2)O1 (centres undefined),,107%,117%,96.6%,99.9%,93.3%,101%,77.7
O/N=C1\c2ccccc2-c2ccc(F)cc21,,114%,112%,25.6%,98.3%,95.1%,,97.4
CCCCCCCCC(=O)OCCCC(CCC(CCC1CCCO1)OC(=O)CCCCCCCC)OC(=O)CCCCCCCC (centres undefined),,104%,99.8%,100%,92.4%,123%,103%,92.7
O=C(/C(Cl)=N/O)c1ccc(-c2ccccc2)cc1,,114%,110%,89.5%,113%,105%,108%,94.7
Fc1cccc(F)c1C1SCc2nc3cc4ccccc4cc3n21 (centres undefined),,,,-28.9% [100 µM] (active) and -2.13% [100 µM] (active),,,,
CCOC(=O)c1c(C)[nH]c2ccc(O)cc12,,100%,105%,83.4%,103%,107%,86.4%,

Structure (SMILES),growth [1],growth [2],growth [3],growth [4],growth [5],growth [6],growth [7],growth [8] [%]
Cc1cc2nc(CC(=O)c3ccncc3)c(=O)[nH]c2cc1C,,107%,103%,88.5%,88.5%,102%,103%,
CC(=O)N1CC(=O)NC1=S,,98.3%,102%,94.1%,102%,95%,,103
O=C(Cc1nc2cc(Cl)c(Cl)cc2nc1CC(=O)c1ccccc1)c1ccccc1,,67.4%,92.6%,9.51% (active),56.8%,92.8%,77.3%,
NNc1cccc([N+](=O)[O-])c1,,86.8%,63.2%,106%,70.4%,110%,52.5%,93.6
O=Cc1ccc(-c2ccc(-c3ccc(CO)s3)o2)s1,,,,-23.2% [100 µM] (active) and -100% [100 µM] (active),,,,
CC(C)(C)CC(C)(C)c1ccc(OCCOCCSC(=N)N)cc1,,-64.8% (active),-2.39% (active),4.55% (active),-65% (active),-32.3% (active),36.9%,28
CCOC(=O)NC(/C=C/c1ccccc1)NC(=O)OCC,,106%,100%,101%,93.6%,112%,,107
O=C/C=C/c1ccc([N+](=O)[O-])cc1,,108%,106%,90.3%,80.6%,95.8%,101%,116
NCC(=O)NC(CC(=O)O)C(=O)O (centres undefined) (H-Gly-[ξD]-OH),,99.5%,98.9%,100%,106%,110%,107%,102
C[C@@H]1CCC([C@@H](C)[C@H]2CC[C@H]3[C@@H]4CC[C@H]5C[C@@H](O)CC[C@]5(C)[C@H]4CC[C@]23C)=NC1,,,,8.1% [100 µM] (active) and -46.7% [100 µM] (active),,,,
COc1ccc2nc3cc(Cl)ccc3c(NCCCCCN3CCCCC3)c2c1,,-92% (active),-27.4% (active),-33.5% (active),-61.5% (active),-76.7% (active),-12.8% (active),
CN(C)CC(C)(CN(C)C)C(=O)/C=C/c1c(Cl)cccc1Cl,,13.1%,4.63% (active),-60.9% (active),-41.2% (active),37.2%,-25.7% (active),51.1
CC(C)N=C(N)/N=C(\N)Nc1ccc2ccc3ccccc3c2c1,-67.8% (active),-93.7% (active),,-90.5% (active),3.26% (active),-90.9% (active),,
Oc1ccc2ccccc2c1N=Nc1ccccn1,12.7%,49.9%,,0.0702% (active),1.41% (active),45.2%,34.4%,
Oc1ccccc1N=Cc1ccccc1,,87%,85.1%,74.3%,69.4%,100%,74.1%,79.7
O=C(Cc1nc2cc(Cl)c(Cl)cc2nc1CC(=O)c1cccnc1)c1cccnc1,,75.9%,90.3%,29.6%,52.7%,115%,85.9%,
Oc1c(C(Nc2ccccc2)c2ccccc2)ccc2cccnc12 (centres undefined),,23.8%,45.1%,16.3%,19.3%,44.9%,32.5%,49.8
N#C/C(=N\Nc1ccc(Cl)cc1)C(=O)C1CC1,,41%,63.1%,51.7%,63.9%,72.1%,56.2%,40.2
O=[N+]([O-])/C(=C/c1ccccc1)c1ccccc1,,107%,107%,97.4%,96.5%,94.1%,107%,93
CCOC(=O)C1=C(C(=O)c2ccccc2)C(c2cccc([N+](=O)[O-])c2)C(C(=O)c2ccccc2)=C(C(=O)OCC)N1,,91.6%,70.2%,13%,37.5%,105%,75.8%,89.9
